Screening results: PubChem, National Center for Advancing Translational Sciences (NCATS)
KB-3-1 tox – kills parental KB-3-1 adenocarcinoma cells; 400,000 tested, 1.4% active; Potency, µM (top dose mostly 46.1 µM), hits mostly cytotoxic; KB-3-1 viability, CellTiter-Glo ATP luminescence, 72 h; AID 1347075; note: % is set by controls: 0 for no effect and ±100 for the full control effect; nearly all actives have a fitted effect of over 60% in size
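Luminescent ATP read-out (CellTiter-Glo) measures survival of drug-naive KB-3-1 cells after 72 h compound exposure at 37 °C. Titration series was screened from lowest to highest concentration, with DMSO vehicle plates as background controls.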
KB-V1 cytotox – kills drug-selected multidrug resistant KB-V1 cells | KB-V1 MDR cells viability, CellTiter-Glo, 72 h | Potency, µM (top dose mostly 46.1 µM), hits mostly cytotoxic | 400,000 tested, 3.4% active | AID 1347076; note: % is set by controls: 0 for no effect and ±100 for the full control effect; nearly all actives have a fitted effect of over 60% in size
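Compound-treated KB-V1 multidrug-resistant cells, 72 h, 37 degrees C; viability by CellTiter-Glo. Fitted qHTS curves give the values.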
RORg inh – blocks mouse ROR gamma transcriptional activity | Drosophila S2 Gal4-RORgamma UAS-luciferase reporter, 20 h | 310,000 tested, 5.4% active | AID 2551 | Potency, µM (series often up to 53.6 µM), inactives show at the top dose activity change, negative = inhibition, hits mostly inhibitors; note: % is set by controls: 0 for no effect and ±100 for the full control effect; nearly all actives have a fitted effect of over 60% in size
Target sequence (P51450 whole entry, looked up, the tested form may be a part): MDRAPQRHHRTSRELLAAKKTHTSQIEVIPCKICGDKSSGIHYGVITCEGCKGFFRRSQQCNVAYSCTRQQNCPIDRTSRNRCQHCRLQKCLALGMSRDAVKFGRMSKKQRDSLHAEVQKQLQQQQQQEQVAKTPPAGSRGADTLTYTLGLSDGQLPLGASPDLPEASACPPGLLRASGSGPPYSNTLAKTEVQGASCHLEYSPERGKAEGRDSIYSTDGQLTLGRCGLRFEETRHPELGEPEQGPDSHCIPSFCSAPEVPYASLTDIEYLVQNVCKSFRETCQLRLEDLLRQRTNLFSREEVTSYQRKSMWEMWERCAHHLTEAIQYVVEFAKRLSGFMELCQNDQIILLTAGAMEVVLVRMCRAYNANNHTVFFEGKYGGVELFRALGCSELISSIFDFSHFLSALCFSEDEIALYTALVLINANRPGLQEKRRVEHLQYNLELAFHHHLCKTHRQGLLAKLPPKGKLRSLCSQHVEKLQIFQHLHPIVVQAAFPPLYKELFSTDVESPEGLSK
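Read-out: Photinus luciferase luminescence; inhibitors lower reporter signal. Insect Schneider cells with Gal4-ROR gamma fusion under metallothionein promoter, UAS reporter; 700 uM final copper sulfate induction, 20 hr, ambient temperature.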
SW480 rereplic – DNA re-replication induction in SW480 cells; Potency, µM (highest dose often 46.1 µM), for the others: top-dose re-replication activation, actives largely listed as activators; SW480 DNA re-replication, Hoechst DNA content imaging, 48 h; AID 624297; 340,000 tested, 1.8% active; note: % of control where 0% means no effect; nearly all actives have a fitted effect of over 55% in size
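Cells (250 per well) received 23 nL compound or DMSO by pin tool and were kept 48 hr at 37 C, 5% CO2. Nuclei were then stained with Hoechst for 40 min and scanned for DNA content.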
Gal4-VP16 FLuc – inhibits Gal4-VP16 luciferase reporter, ROR gamma counter-screen; Potency, µM (doses to about 53.6 µM), for the others: at the top dose activity, negative = inhibition, most hits filed as inhibitors; Drosophila S2 Gal4-VP16 UAS-luciferase, luminescence, 20 h; 310,000 tested, 3.5% active;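 note: Gal4-VP16 expression switched on by copper sulfate through the metallothionein promoter; % is set by controls: 0 for no effect and ±100 for the full control effect; nearly all actives have a fitted effect of over 50% in size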
MCF10A rereplic – DNA re-replication induction in MCF 10a cells; MCF 10A DNA re-replication, Hoechst nuclear intensity, 48 h; Potency, µM (series often up to 46.1 µM), without a hit: at the top dose activity, positive = re-replication, hits mostly activators; 350,000 tested, 2.9% active; note: % of control where 0% means no effect; nearly all actives have a fitted effect of over 50% in size
Active calls of the source: *; i = inactive; ? = inconclusive; · = not tested or not shown; [ ] = remark or other dose. Most compounds without a hit are left out; they make up all but 10% or so of the library. Calls come from the whole dose curve; as a rule, active = well fitted curve in the direction sought with a large enough effect; inconclusive = small, poorly fitted or top-dose-only effect, or another doubt; inactive = no such curve, though single readings can be large; an effect the other way counts as inactive or inconclusive. Potency is the fitted concentration of half-maximal effect.

SMILES	KB-3-1 tox	KB-V1 cytotox	RORg inh	SW480 rereplic	Gal4-VP16 FLuc	MCF10A rereplic
COc1ccccc1NC(=O)c1cc2c(n(-c3ccc(C)cc3)c1=O)CC(C)(C)CC2=O	i	?	·	·	·	·
CCCCNCc1cc(Cl)c(OCCC)c(OCC)c1	i	16µM*	-21%	?	12%	6%
Cc1ccc2oc(=O)c(/C=C(\O)C(C)(C)C)nc2c1	i	i	5µM*	-24%	-21%	10%
O=C1C(=O)N(Cc2ccccc2)C(=O)N1CCOc1ccccc1	i	?	22%	?	13%	13µM*
CCOC(=S)SCC(=O)N1CCc2cc(OC)ccc2C1C1C(=O)CCCC1=O (centres undefined)	?	?	-31%	10µM*	-11%	?
COc1ccc(Cl)cc1NC(=O)c1c(C(=O)Nc2cccc(C)c2C)sc2nc(C)cc(=O)n12	i	?	·	·	·	·
Cc1ccc(C)c(OCc2nnc(N)s2)c1	i	i	13µM*	0.73µM*	-13%	?
CN(C(=O)CSc1nc2ccc(NC(=O)COc3ccc(Cl)cc3)cc2s1)c1ccccc1	?	21µM*	·	·	·	·
CC12CC3CC(C)(C1)CC(C(=O)Nc1nncs1)(C3)C2	i	i	?	?	18µM*	0%
O=C(COC(=O)C1CCN(S(=O)(=O)c2ccccc2)CC1)NCCc1ccccc1	i	i	·	3%	·	1%
COC(=O)c1ccccc1OCCOCCOc1cccc2ccc(C)nc12	i	?	-31%	-7%	12%	-4%
CCCOc1ccc(/C=N/NC(=S)Nc2ccccc2[N+](=O)[O-])c(O)c1	i	i	0%	?	-12%	?
COc1ccc(C(=O)CC(=O)C(=O)Nc2cc(C)ccc2C)cc1	i	i	7.1µM*	?	10µM*	5%
CCCCCCc1cc2cc(S(=O)(=O)c3ccc(Cl)cc3)c(=O)oc2cc1O	?	i	?	21µM*	20µM*	?
Cc1cccc(CN2CCN([C@@H](c3ccccc3)c3ccc(Cl)cc3)CC2)c1	·	·	8%[2.98 µM]	7%[20.6 µM]	1%[17 µM]	?
COCCNC(=O)c1c(N)n(CCCn2ccnc2)c2nc3ccccc3nc12	i	i	11%	?	-21%	12µM*
CCOc1ccc(-c2nonc2NC(=O)c2oc3cc(Br)ccc3c2C)cc1	3.7µM*	?	·	·	·	·
CSc1ncc2c(n1)-c1ccccc1N(Cc1ccccc1C)S2(=O)=O	i	i	·	·	·	·
Clc1ccc(CNc2ccc(CNc3ncn[nH]3)cc2)cc1	?	18µM*	36%	3%	2%	11%
COc1ccc(C(=O)N2CCC[C@@]3(CCN(Cc4nccs4)C3)C2)cc1	·	·	0%	·	2%	·
COc1cccc(-c2cccc(NC(=O)C3CCN(CCCn4cccn4)CC3)c2)c1	i	i	·	·	·	·
Cc1cccc(Nc2ncnc(N)n2)c1	i	i	-10%	-1%	-12%	2%
CC(C)(C)OC(=O)N1CCC(c2nnc(SCc3ccccc3Cl)o2)CC1	i	9.2µM*	·	·	·	·
CCOC(=O)C1=CCN(S(=O)(=O)c2ccc(C)cc2)C1c1cccc(F)c1 (centres undefined)	i	?	·	·	·	·
C=CCSc1nc(N(CC)CC)c2sccc2n1	i	?	11µM*	-2%	-17%	6%
SMILES	KB-3-1 tox	KB-V1 cytotox	RORg inh	SW480 rereplic	Gal4-VP16 FLuc	MCF10A rereplic
OCc1ccccc1CNCc1ccccc1	i	i	13%	-1%	8%	-3%
CC(C)(C)c1ccc(N2C[C@@H](COc3ccc(C(=O)O)cc3)CC2=O)cc1	·	·	0%	·	-7%	·
c1ccc2c(c1)CCN(c1nc3cc4c(cc3s1)OCO4)C2	i	?	4%	2%	-8%	?
Cc1ccccc1-n1c(C)cc(/C=C2/C(=N)N3C(c4ccccc4)=CSC3=NC2=O)c1C	?	?	2%	14µM*	-13%	?
COc1ccc(-n2c(-c3ccc(Br)cc3)c[n+]3c2CCC3)cc1	4.1µM*	i	4%	2%	0%	?
CCCCCCc1cc2cc(S(=O)(=O)c3ccc(C)cc3)c(=O)oc2cc1O	i	i	?	18µM*	?	?
Cc1onc(-c2c(Cl)cccc2Cl)c1C(N)=S	i	i	7.9µM*	18%	?	-13%
Cc1cc(-c2ccccc2)nc(N/N=C/c2ccc([N+](=O)[O-])cc2)n1	i	23µM*	-30%	-84%	-23%	9%
C=CC1=C[C@@H](O)C2OC2C12OCCCO2 (some centres undefined)	·	·	10%[10 µM]	·	-6%[10 µM]	·
CCNC(=S)NS(=O)(=O)c1ccc(Cl)cc1	i	i	22µM*	4%	3%[0.365 µM]	1%
O=C1NC[C@@H](CCCCN2C[C@H](Cc3ccc(O)cc3)N(CCC3CCCCC3)C(=O)C2=O)N(CC2CCCCC2)C1=O	i	i	·	·	·	·
Cc1cnc(NC(=O)c2ccc3c(c2)OCCO3)s1	5.8µM*	?	·	4.1µM*	·	2.9µM*
COCCNc1nc2sc3c(c2c(=O)n1Cc1ccco1)CCCCC3	i	i	?	-9%	-9%	8.2µM*
CCCCn1c(SCC(=O)Nc2cc(C)on2)nc2c1c(=O)n(C)c(=O)n2C	i	15µM*	?	-2%	-15%	1%
COc1ccc(CCCO[C@@H](Cn2ccnc2)c2ccc(OC)cc2)cc1	·	·	8.9µM*	·	32µM*	·
O=C(OCC(=O)N1CCCCC1)c1c[nH]c2ccccc12	i	21µM*	·	3%	·	0%
COc1ccccc1NC(=S)N1CCN(c2ccccn2)CC1	i	?	-12%	-52%	-1%	5%
CCCCn1c(CN2CCN(c3cccc(Cl)c3)CC2)nc2c1c(=O)[nH]c(=O)n2C	?	i	-3%	5.8µM*	-8%	?
COCCCNC(=O)c1c(N)n(-c2ccccc2)c2nc3ccccc3nc12	i	?	-18%	21µM*	-9%	23µM*
O=C(Nc1c(C(=O)N2CCN(c3ccccc3F)CC2)oc2ccccc12)c1cccc(F)c1	i	i	·	·	·	·
O=[N+]([O-])c1cccc(/C=N/n2c(C3CCCCC3)n[nH]c2=S)c1	i	i	4µM*	3%	4.5µM*	3%
CCOC(=O)c1[nH]c2c(c1Cc1ccccc1C)C(=O)CC(c1cc(OC)ccc1OC)C2 (centres undefined)	i	i	·	·	·	·
CC(C)(C)c1cc(CN2CCCCC2)cc(C(C)(C)C)c1O	·	·	-25%	·	?	·
CCCCNCC(=O)Nc1sc(C)c(C)c1C(=O)OCC	i	i	13µM*	-2%	?	5%
NC(=S)N/N=C/c1ccc(-c2cc(Cl)cc(Cl)c2)o1	i	?	1.3µM*	-3%	4µM*	13µM*
Cc1cc(/C=N/NC(=O)c2cccs2)c(C)n1-c1ccccc1	16µM*	?	?	-2%	?	?
